Compounds with a hit are over-represented: about 2.4% of the library has one in this group of screens.
AmpC inh no det: blocks E. coli AmpC beta-lactamase in absence of detergent; P00811; AmpC nitrocefin hydrolysis, absorbance 480 nm, no detergent; Potency, µM (titrated, usually from 28.7 µM); actives 1.8% (n = 71,000); AID 585
Target sequence (P00811 whole entry, looked up): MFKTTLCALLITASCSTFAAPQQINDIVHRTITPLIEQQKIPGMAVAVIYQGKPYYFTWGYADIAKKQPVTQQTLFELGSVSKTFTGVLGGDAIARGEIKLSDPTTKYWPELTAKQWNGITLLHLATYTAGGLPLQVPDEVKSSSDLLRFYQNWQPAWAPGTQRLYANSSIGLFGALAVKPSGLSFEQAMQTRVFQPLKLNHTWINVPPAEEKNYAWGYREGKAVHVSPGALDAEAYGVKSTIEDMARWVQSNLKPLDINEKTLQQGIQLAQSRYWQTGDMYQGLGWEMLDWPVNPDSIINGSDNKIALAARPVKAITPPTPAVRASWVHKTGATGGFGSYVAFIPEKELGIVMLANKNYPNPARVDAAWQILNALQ
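AmpC in 20 mM phosphate buffer pH 7.0 was preincubated 15 min at room temperature with compounds. Nitrocefin (800 uM stock) was then added and hydrolysis followed at 480 nm every 20 s for 4 min.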
Prx2 Sm inh: blocks S. mansoni peroxiredoxin 2 enzymatic activity | S. mansoni Prx2 activity coupled to TGR/GSH (TGR is thioredoxin glutathione reductase), NADPH fluorescence loss, qHTS | Potency, µM | actives 0.07% (n = 65,000)
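Enzyme mix: 100 uM NADPH, 25 nM TGR, 700 uM GSH, 50 nM Prx2 in 100 mM phosphate pH 7.4, 10 mM EDTA, 0.01% Tween-20. 15 min RT with compound; NADPH/GSH added, H2O2 starts reaction; NADPH fluorescence read 8 min.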
Anthrax LT inh: blocks cellular internalization of anthrax lethal toxin | Cells, anthrax lethal toxin internalization, FRET ratio (460/530) | Potency, µM (highest dose often 40 µM), hits mostly inhibitors | actives 0.67% (n = 70,000); note: nearly all actives have a fitted effect of over 50% in size
AmpC det inh: AmpC beta-lactamase inhibition, detergent assay; P00811; purified AmpC, nitrocefin hydrolysis with detergent; Potency, µM (titrated, usually from 28.7 µM); actives 0.09% (n = 71,000); active = well fitted curve in the direction sought with a large enough effect; inconclusive = small, poorly fitted or top-dose-only effect
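E. coli AmpC (5.3 nM) in 20 mM phosphate pH 7.0 with 0.01% Triton X-100, preincubated 15 min RT with compound; nitrocefin (2 uL of 800 uM stock) hydrolysis followed by 480 nm absorbance every 20 s over 4 min.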
A number is an active result; . = inactive; ? = inconclusive; / = no result given; ! = not active in a repeat; [ ] = remark or other dose. Unless noted, calls come from the whole dose curve.

SMILES	AmpC inh no det	Prx2 Sm inh	Anthrax LT inh	AmpC det inh
C=CC1CC=CCC1 (configuration not stated)	.	/	.	.
O=C(SCc1cccc2ccccc12)c1ccc(Cl)cc1	.[5.75 µM]	.	.[8 µM]	.[5.75 µM]
O=C(CSc1nccc2ccccc12)N1CCN(c2ccccn2)CC1	.	.	5.01µM	.
Cc1ccc(S(=O)(=O)C2(C(=O)Nc3ccc4c(c3)OCO4)CC2)cc1	3.98µM[single pt active]	.	.	.
N#C/C(=C\c1ccc(O)c(O)c1)C(=O)Nc1ccccc1	?	.	25.1µM	.
CCN(CC)c1ccc(NC(=O)CSc2nc3ccccc3c(=O)[nH]2)cc1	10µM[single pt active]	.	.	.
CCOC(=O)c1c(C)n(CCOC)c2ccc(O)cc12	.	.	.	.
CCOc1ccc2nc(NC(=O)Nc3cccs3)sc2c1	3.2µM[single pt active]	.	?	.
CCCOc1nc(N)c(C#N)c(-c2ccccc2F)c1C#N	.	.	7.94µM	.
COc1ccc(OC)c(NS(=O)(=O)c2ccc(NC(=O)C3COc4ccccc4O3)cc2)c1 (configuration not stated)	10µM	/	?	.
CCCS(=O)(=O)N1CCCC(C(=O)NCCCN2CCN(c3ccccc3F)CC2)C1 (configuration not stated)	.	.	.	.
COc1ccccc1OCC(=O)Nc1oc(-c2ccccc2)c(-c2ccccc2)c1C#N	.	.	.	.
Cn1cccc1Cc1nnc(SCC(=O)NC2CCCC2)n1-c1ccc(F)cc1	4µM[single pt active]	.	.	.
O=C(Cn1nc(Cc2ccncc2)c2ccccc2c1=O)N1CCc2ccccc2C1	3.98µM[single pt active]	.	.	.
O=c1c(-c2cc(F)cc(F)c2)nc2cnc(N3CCOCC3)nc2n1C1CC1	.	.	?	.
CO[C@]1(NC(=O)CSCC#N)C(=O)N2C(C(=O)O)=C(CSc3nnnn3C)CS[C@H]21	7.94µM![single pt active]	.	?	?
NC(=NCc1ccc(Cl)c(Cl)c1)NC(=O)c1nc(Cl)c(N)nc1N	13µM[single pt active]	.	?	.
Nc1c2c(nc3ccccc13)CCCC2	.	.	32µM!	.
CN1/C(=C/C(=O)c2nc(S(C)(=O)=O)ncc2Cl)C(C)(C)c2ccccc21	.	.	12.6µM	.
COc1cccc(-n2c(Cc3cc(=O)[nH]c(=O)[nH]3)nnc2SCC(=O)NC2CCCCC2)c1	?	.	.	.
CC(C)=CCC/C(C)=C/CO/N=C1/C[C@@H](O)[C@@H](O)[C@@H]2[C@H]3C(=O)N(c4ccc(F)cc4F)C(=O)[C@@H]3CC[C@H]12	/	/	.[8 µM]	/
CC1CCN(c2nncc3ccccc23)CC1	.	.	.	.
COCCCNC(=O)c1cc2c(-c3ccc(Cl)cc3)nn(C)c2s1	.	.	.	.
COc1ccc(N(CC(=O)N2CC=C(c3ccccc3)CC2)S(=O)(=O)c2c(C)noc2C)cc1	4µM[single pt active]	.	?	.
Cn1c(-c2cccc(Br)c2)cnc1NCc1cccnc1	.	.	.	.
SMILES	AmpC inh no det	Prx2 Sm inh	Anthrax LT inh	AmpC det inh
Oc1ccc2cc(SSc3ccc4cc(O)ccc4c3)ccc2c1	16µM	/	?	.
Cc1nc2ccccc2c2oc(C(=O)NCCN3CCN(C)CC3)cc12	.	.	?	.
Cc1cccc(NC(=O)Nc2ccc(C#N)cc2)n1	.	.	.	.
CC(C)Cc1cc(C(=O)Nc2cc(Cl)ccc2Cl)no1	4µM[single pt active]	.	.	.
C[N+](C)(C)CCC(=O)c1cccc2ccccc12	.	.	25µM	.
C[C@@]12CC[C@@H]3[C@@H](CC[C@H]4C[C@@H](O)CC[C@]43C)[C@H]1CC[C@@H]2c1cc(C(F)(F)F)n[nH]1	.[5.75 µM]	.	?	.[5.75 µM]
O=C(O)c1ccccc1Nc1cccc(OCc2ccc3ccccc3n2)c1	16µM![single pt active]	.	16µM!	.
c1ccc(CC2CCN(c3nc4ccccc4n4nnnc34)CC2)cc1	13µM	.	.	.
Cn1c(C(=O)NCCN2CCCCCC2)cc2c(=O)n(C)c3ccccc3c21	.	.	1.58µM	.
COc1ncc2ncc(=O)n(C[C@H]3CCCO3)c2n1	.	.	.	.
COc1ccccc1-c1cc(NCc2ccccc2)ncn1	.	.	.	.
O=C(Nc1ccc2snnc2c1)N1CCSCC1	.	/	.	.
CO/N=C1/c2cc(OC)ccc2O[C@@H](c2cccc(OC)c2)[C@H]1O	/	/	.[8 µM]	/
Nc1c(S(=O)(=O)O)cc(Nc2ccc(Nc3nc(Cl)nc(Nc4ccc(S(=O)(=O)O)cc4)n3)c(S(=O)(=O)O)c2)c2c1C(=O)c1ccccc1C2=O	.	.	?	12.6µM
Cc1nc2cc(-c3cccc(F)c3)nn2c(C)c1CCC(=O)N1CCN(c2ccccn2)CC1	3.98µM[single pt active]	.	.	.
CNCCCC12CCC(c3ccccc31)c1ccccc12	.	.	5.01µM!	.
CN(C)c1ccc(-c2ccc3ncnc(-n4ccnc4)c3c2)cc1	.	.	7.9µM	.
O=C1Nc2ccccc2SC(c2ccccc2)C1O (configuration not stated)	13µM[single pt active]	.	.	.
N#Cc1nc(-c2ccc(F)cc2)oc1NCc1cccc2c1OCO2	.	.	?	.
CCCC1(CCC)C(=O)NC(=NCc2ccccc2)NC1=O	.	.	13µM	.
COc1cccc(Cn2nnc(C(=O)Nc3cc(Cl)ccc3OC)c2N)c1	.	.	?	.
O=C(Cc1cc(=O)[nH]c(=O)[nH]1)NCC1CCCO1 (configuration not stated)	.	.	4µM	.
CCC(Cl)CC(Cl)C(Cl)C(Cl)C(Cl)C(C)Cl (configuration not stated)	.	/	2.51µM	.
O=C(O)CCc1ccc(-c2ccccc2)[nH]1	.[5.75 µM]	.	.[8 µM]	.[5.75 µM]
COc1ccc(Oc2ncc3nc(-c4cccs4)c(=O)n(Cc4cccs4)c3n2)cc1	.	.	?	.
SMILES	AmpC inh no det	Prx2 Sm inh	Anthrax LT inh	AmpC det inh
CCNc1ncc2nc(-c3cc(F)cc(F)c3)c(=O)n(CCOC)c2n1	.	.	.	.
COc1cc2c(cc1O)CCN[C@H]2C	.	.	?	.
CCOc1ccc(C(=O)c2ccc(OCC)c(N)c2)cc1N	.	/	10µM	.
CCn1c(=O)c2cc(C(=O)NCCN3CCOCC3)sc2c2ccccc21	4µM[single pt active]	.	.	.
CC1CCCCN1CCNC(=O)c1cc2c(=O)n(C)c3ccccc3c2n1C (configuration not stated)	.	.	2.51µM	.
COc1ccc(NC(=O)c2ccc(-c3ccc(-c4noc(C)n4)cc3C)cc2)cc1OCCN(C)C	.	.	16µM	.
